Source: PubChem
Compounds with a hit are over-represented: about 6.5% of the library has one in this group of screens.
FMDV antiviral: blocks foot and mouth disease virus; FMDV antiviral cell-based qHTS; Potency, µM (top dose mostly 57.9 µM), hits mostly inhibitors; actives 1.2% (n = 410,000); AID 1159524; calls by dose curve; tested in HEK293T cells; note: read-out not given here; nearly all actives have a fitted effect of over 45% in size
Marburg entry inh: blocks Marburg virus binding to or entry into cells; Potency, µM (doses to about 37.8 µM), actives largely listed as inhibitors; Marburg virus pseudotyped entry inhibition, cell reporter; actives 1.8% (n = 300,000); calls by dose curve; tested in HEK293 cells
HCMV antiviral: inhibitors of human cytomegalovirus | HFF cells, HCMV-luciferase reporter, 72 h; hits give low values | activity change, negative = inhibition, % at 57.5 µM | actives 4.5% (n = 410,000) | AID 1259415; in the data active = activity change below about -60%; inconclusive = no clear call, values can overlap the other calls; inactive = above about -39%
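After 16 h attachment at 37C, HFF cells received test compound and HCMV-luciferase (1 PFU/cell); reporter luminescence read 72 h later, data normalized against buffer-only and known inhibitor Salinomycin.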
Vaccinia Venus: vaccinia inhibition (Venus reporter) | Vaccinia virus Venus reporter expression, fluorescence | Potency, µM (highest dose often 36.5 µM), usual class: inhibitors | actives 0.46% (n = 330,000) | AID 720580; calls by dose curve; tested in A549 cells; note: nearly all actives have a fitted effect of over 30% in size
Vaccinia mCherry: inhibitors of vaccinia virus infection (mCherry reporter signal). Potency, µM (top dose mostly 36.5 µM), actives largely listed as inhibitors. AID 720579. actives 0.63% (n = 310,000). Vaccinia virus mCherry reporter infection, fluorescence; calls by dose curve; tested in A549 cells; note: nearly all actives have a fitted effect of over 35% in size
Lassa entry inh: inhibitors of Lassa virus binding or cell entry; Lassa virus pseudotype entry inhibition, cell reporter; Potency, µM (titrated, usually from 37.9 µM), most hits filed as inhibitors; actives 1.2% (n = 300,000); AID 540256; calls by dose curve; tested in HEK293 cells; note: nearly all actives have a fitted effect of over 50% in size
Numbers stand for hits; - = inactive; ? = inconclusive; . = no result shown; ! = not confirmed by another sample.

SMILES	FMDV antiviral	Marburg entry inh	HCMV antiviral	Vaccinia Venus	Vaccinia mCherry	Lassa entry inh
COc1ccc(Cc2nc3ccc(C(=O)N(C)CCn4ccnc4)cc3o2)cc1OC	-	.	-	.	.	.
CC(=O)Nc1ccc(S(=O)(=O)N(C)c2ccc(OCCOc3ccccc3F)cc2)cc1	-	-	-	-	-	-
CC(=O)N1CCc2cc(S(=O)(=O)NCCC(=O)NCCc3ccc(Cl)cc3)ccc21	?	.	-74.9	.	.	.
Cc1cc(C)c(C(=O)/C=C/c2ccc3c(c2)OCO3)c(=O)[nH]1	-	-	-101	-	-	-
COc1cccc(NC(=O)Nc2nc(SC)ns2)c1	-	?	?	-	?	-
OCC[C@@H]1NCc2cc(CO)cc(-c3ccccc3)c21	-	.	-	-	-	.
CCOc1ccc(-n2c(C)c3c(C)nnc(C)c3c2C)cc1	?	.	-62	?	?	.
COc1ccccc1CNc1nc(NCCOc2ccccc2Cl)c2sccc2n1	22µM	.	-61	?	?	.
CC(=O)Nc1ncc([N+](=O)[O-])s1	.	.	-	.	.	.
Cc1ccc(N(CC(=O)NCCc2ccccc2)S(=O)(=O)c2c(C)noc2C)cc1	.	?	-	-	-	?
CCC(=O)NCc1nc(-c2cccc(NC(=O)c3ccc(C)s3)c2)oc1C	-	.	.	-	-	.
OC1(c2cccnc2)CCN(Cc2ccc3c(c2)CN(Cc2cccc4nccnc24)CCO3)CC1	-	.	.	-	-	.
Cc1[nH][nH]c(=O)c1C(c1c(C)[nH][nH]c1=O)c1cn(Cc2ccc(Cl)c(Cl)c2)c2ccccc12	?	8.2µM	?	-	-	?
O=C(CN1CCCC1)Nc1ccc(Oc2ccc(NC(=O)CN3CCCC3)cc2)cc1	-	2.06µM	-	-	-	13µM
Cc1ccc(S(=O)(=O)Nc2ccc(NC(=O)CN3CCCCC3)c(Cl)c2)cc1	-	?	-102	.	.	-
CC(C)(C)OC(=O)NCCc1onc(-c2ccc([N+](=O)[O-])cc2)c1C(=O)O	-	.	-	-	-	.
NC[C@@H]1CC[C@@H](N)[C@@H](O[C@H]2[C@H](O)[C@@H](O[C@H]3O[C@H](CO)[C@@H](O)[C@H](N)[C@H]3O)[C@H](N)C[C@@H]2N)O1	-	.	.	-	-	.
O=c1/c(=C/c2ccc([N+](=O)[O-])cc2)sc2n1CCCN=2	-	-	-91	-	.	-
COCCCNCCCOc1ccc(C)cc1Br	-	?	-63.0	-	-	?
CCN(CC)CCNc1ncnc2c1[nH]c1ccc(OC)cc12	.	-	.	.	.	.
Cc1cc(NC(=O)CCN2C(=O)C3C4C=CC(C4)C3C2=O)ccc1Br (centres undefined)	-	-	-68	-	-	.
COc1ccccc1NC(=O)CSc1nc2ccccc2c2nc(-c3ccccc3)nn12	-	.	-	-	-	-
CN(C)CCN(Cc1ccccc1)C(=O)c1[nH]c(C(F)(F)F)nc1-c1ccccc1	35.5µM	.	-	-	-	.
C[C@H]1CN([C@@H](C)CO)C(=O)CCCn2nncc2CO[C@@H]1CN(C)S(=O)(=O)c1ccc(-c2ccccc2)cc1	-	.	-	-	-	.
COc1ccc(CN2CCCC(c3nc(-c4ccncc4)ncc3-c3ccccc3)C2)cc1OC (centres undefined)	-	.	.	-	-	.
SMILES	FMDV antiviral	Marburg entry inh	HCMV antiviral	Vaccinia Venus	Vaccinia mCherry	Lassa entry inh
COc1cc2c(-c3ccccc3Cl)nc3c(c(C)nn3-c3ccccc3)c2cc1OC	-	.	-	-	-	-
FC(F)(F)C1=NNC(c2ccc3ccccc3c2)=NN1	-	.	-	-	-	.
CN[C@H]1C[C@H]2c3[nH]c4ccc(-c5ccc(OC)cc5)cc4c3CCN2C(=O)[C@H]1[C@H](C)O	?	.	-103	13µM	?	.
CC[n+]1c(/C=C/N(C)c2ccccc2)n(-c2ccccc2)c2ccc(-c3nc4ccccc4s3)cc21	6.31µM	?	.	4.47µM	?	2.51µM
CC1Cc2ccccc2N1S(=O)(=O)c1cccc(C(=O)NCc2ccco2)c1 (centres undefined)	-	?	?	-	-	10µM
Cc1nc2c(-c3ccc(Cl)cc3)cnn2c(N)c1-c1ccc(F)cc1	0.794µM	.	?	.	.	.
C=CC(=O)Nc1cccc(Nc2nc(N[C@H]3CC[C@H](N(C)C)CC3)nc3c2ncn3C(C)C)c1	?	.	.	1µM	?	.
COCCCNC(=O)c1ccc2c(c1)N=C(C)c1c(C)ccc(C)c1S2	-	?	.	-	-	?
C=CCN(c1ccccc1)S(=O)(=O)c1cccc(C(=O)Nc2ccc(N3CCOCC3)cc2)c1	22.4µM	?	?	?	?	?
CC1(c2ccc(OC(F)F)cc2)NC(=O)N(CC(=O)Nc2ccc(N3CCCCC3)cc2)C1=O (centres undefined)	-	-	-	-	-	?
N#Cc1ccc(NS(=O)(=O)c2ccc(-c3cnc(C4CC4)o3)cc2)cc1	-	.	-	-	-	?
Cn1c(N)c(C(=O)COC(=O)c2ccc3c(c2)C(=O)N(c2ccc(Cl)cc2)C3=O)c(=O)n(C)c1=O	-	-	-	-	-	-
c1ccc2c(c1)ncn2-c1ncnc2sc3c(c12)CCCC3	-	-	-63.7	.	.	-
Cc1cc(C)cc(NC(=O)C2CC(=O)N(c3ccccc3)C2)c1 (centres undefined)	-	-	-	-	-	-
O=C(COc1ccc(Cl)cc1)Nc1ncc([N+](=O)[O-])s1	-	?	-61	10µM	11µM	?
COc1ccc(CNC(=O)c2sc3nc4n(c(=O)c3c2C)CCCCC4)cc1	22µM	.	-	-	-	-
COc1ccccc1CN1CCC(CNS(=O)(=O)c2cc(-c3onc(C)c3C)ccc2OC)CC1	-	.	-	-	?	-
CCCN(C(=O)CSCC(=O)Nc1cccc(C)c1)c1c(N)n(Cc2ccccc2)c(=O)[nH]c1=O	-	-	-	-	-	-
O=C1/C(=C\c2cccc(O)c2)SC(=S)N1Cc1ccccc1	-	.	-74.3	.	.	.
CC(=O)c1ccc(NC(=O)C(C)Sc2nnc(-c3ccncc3)n2C2CC2)cc1 (centres undefined)	-	?	-64	-	-	-
CN(C)S(=O)(=O)c1cccc(N=c2scc(-c3ccc4c(c3)NC(=O)CO4)n2CC2CCCO2)c1 (centres undefined)	28.2µM	?	?	-	.	?
O=C(Cc1ccc([N+](=O)[O-])cc1)Nc1ccc(Br)cn1	-	?	-61.2	-	?	-
COc1cccc(N2CCN(C(=O)c3cccc(-n4c(C)nc5cccnc54)c3)CC2)c1	28.2µM	.	-	-	-	-
O=C1/C(=C/Nc2ccc3c(c2)OCO3)CCc2ccccc21	?	?	-62	-	?	1.4µM
CCN(CC)S(=O)(=O)c1cc(NC(=O)Cc2ccc(S(=O)(=O)N3CCOCC3)s2)ccc1Cl	32µM	.	-99	.	.	.
Cc1cc(C)cc(NC(=O)Cn2cc3c(n2)CCCCC3)c1	.	-	.	.	.	.
O=C(NC1CCCCC1)C(c1ccccn1)N(C(=O)Cc1cccs1)c1ccc(Cl)cc1 (centres undefined)	-	10.3µM	-	.	.	-
Cc1ccc(CN(C(=O)COc2cccc([N+](=O)[O-])c2)c2ccccn2)o1	-	2.8µM	?	-	-	?
